Experimental data taken from PubChem BioAssay AID1671190 (National Center for Advancing Translational Sciences (NCATS), 2021).
Values joined by “and” are separate entries in the source; they are usually repeats but may differ in a detail not shown here. Equal values may be shown once. The campaign covered roughly 580,000 compounds. About 6,100 (1.1%) were called active. About 15% were inconclusive and are not listed. This excerpt belongs to a sample that is enriched for actives. A number with no mark means an inactive call. Calls follow the shape of the dose curve; as a rule, active = well fitted inhibition curve with a large enough effect; inconclusive = small, poorly fitted or top-dose-only effect, or another doubt; inactive = no such curve, though single readings can be large or run the other way.

target: Polyunsaturated fatty acid lipoxygenase ALOX12 (Homo sapiens) (UniProt P18054); assay: Primary qHTS assay for inhibitors of human arachidonate 12S-lipoxygenase (ALOX12): Round 2; conditions: purified 12hLO, xylenol orange hydroperoxide absorbance; series mostly up to 108 µM; activity change, negative = inhibition: at the top concentration
In short: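 Hydroperoxide product was detected by ferrous iron/xylenol orange as the 573 to 405 nm absorbance ratio. Arachidonic acid at 40 uM (final) was turned over for 30 min at room temperature by 150 nM human 12hLO, pH 7.0 Hepes buffer, after 15 min compound preincubation.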
% is scaled to controls: 0 for no effect and ±100 for the full control effect; potency is read from the fitted curve at half-maximal effect.

Chain of Polyunsaturated fatty acid lipoxygenase ALOX12 (Homo sapiens) (P18054 whole entry, looked up): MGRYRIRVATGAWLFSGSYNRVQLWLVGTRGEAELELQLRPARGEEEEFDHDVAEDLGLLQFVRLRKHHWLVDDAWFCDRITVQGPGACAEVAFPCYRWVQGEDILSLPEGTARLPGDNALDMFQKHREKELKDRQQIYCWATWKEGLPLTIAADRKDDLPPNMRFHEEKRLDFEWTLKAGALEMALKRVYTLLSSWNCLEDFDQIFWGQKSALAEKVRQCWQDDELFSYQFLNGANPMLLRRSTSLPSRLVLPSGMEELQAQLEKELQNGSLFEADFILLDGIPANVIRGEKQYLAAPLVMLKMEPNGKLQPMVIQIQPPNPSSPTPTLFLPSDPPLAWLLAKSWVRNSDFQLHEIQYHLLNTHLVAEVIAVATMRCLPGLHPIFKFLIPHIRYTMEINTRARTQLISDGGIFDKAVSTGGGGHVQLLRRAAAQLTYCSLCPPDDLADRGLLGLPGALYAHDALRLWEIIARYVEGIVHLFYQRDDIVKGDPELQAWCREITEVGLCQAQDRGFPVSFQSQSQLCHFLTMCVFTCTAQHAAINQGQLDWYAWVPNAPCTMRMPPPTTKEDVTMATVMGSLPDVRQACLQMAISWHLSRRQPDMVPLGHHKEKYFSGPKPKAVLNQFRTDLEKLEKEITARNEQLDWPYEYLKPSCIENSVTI

| Structure (SMILES) | Potency | activity change, negative = inhibition |
| --- | --- | --- |
| COc1cc(CN2C[C@@H](CO)[C@H](c3nc(C)no3)C2)ccc1F |  | 24.8% |
| COc1ccc(CC(=O)N2CC3ON=C(c4c(F)cccc4Cl)C3C2)cc1OC (stereo unspecified) |  | 0.305% |
| CCN(CC)c1nc2ccccc2nc1C(=O)Nc1cc(OC)ccc1OC |  | 2.3% |
| CCN(CC(=O)Nc1cc(Cl)ccc1C)C(=O)CSCc1ccccc1 |  | 5.18% |
| CC(C)c1ccc(/C=C(/C#N)c2nc3ccccc3[nH]2)cc1 |  | -19.9% |
| CCOC(=O)c1c(C)[nH]c(C(=O)OC)c1C |  | 34.4% |
| CN(C)[C@H]1CCCCN(C(=O)CC2CCN(Cc3ccccc3)CC2)C1 |  | 1.99% |
| COc1ccc(S(=O)(=O)Nc2ccc(O)c(Sc3nc4ccccc4s3)c2)cc1 | 44.7 µM (active) and 22.4 µM (active) |  |
| CC(=O)Nc1ccc(S(=O)(=O)N2CCN(c3ccccc3)CC2)cc1 |  | -22.7% |
| Cc1occc(=O)c1OCc1noc(C(=O)NCc2ccc(Cl)cc2)n1 |  | 30.8% |
| CCOc1ccc(NC(=O)C(=O)c2c[nH]c3ccccc23)cc1 |  | -5.79% |
| COCCN1C(=O)C(=O)/C(=C(/O)c2ccc(S(=O)(=O)N3CCCCC3)cc2)C1c1ccc(OC)c(OC)c1 (stereo unspecified) | 14.1 µM (active) |  |
| COc1cc(C(=S)NCc2ccccc2)cc(Br)c1O | 39.8 µM (active) |  |
| Cc1ccc(NC(=S)NC(=O)c2ccc(-c3ccccc3)cc2)c(C)c1 | 17.8 µM (active) |  |
| Cc1ccc(NC(NC(=O)c2cccc(C)c2)C(Cl)(Cl)Cl)cc1 (stereo unspecified) |  | 9.95% |
| Cc1cc(NC(=O)CCN2CCN(Cc3ccccc3)CC2)ccc1Br | 3.16 µM (active) |  |
| CCS(=O)(=O)N(C)CCCNC(=O)c1cn(C)c2ccccc12 |  | 13.5% |
| CCc1ccc(C(=O)Nc2ccccc2C#N)s1 |  | -101% |
| Cc1ccc(S(=O)(=O)N2CCN(Cc3cccc(C)c3O)CC2)cc1 |  | 365% |
| Clc1cccc(-n2ncc3c(NCCc4ccccc4)ncnc32)c1 | 44.7 µM (active) and 8.91 µM (active) |  |
| CC(OC(=O)c1cc2cc(F)ccc2s1)C(=O)N1CCNC1=O (stereo unspecified) |  | -13.9% |
| COc1ccc(-c2cn(-c3ccc(OC)cc3)c(=S)[nH]2)cc1 | 25.1 µM (active) |  |
| Cc1cc2ccccc2n1CC(=O)NCc1ccc(C(N)=O)cc1 |  | 19.6% |
| COC(=O)c1ccc2nc(-c3cccc(Br)c3)c(Cc3ccc(OC)cc3C)n2c1 | 7.94 µM (active) |  |
| Cc1ccc(CSc2nc(-c3ccccc3)c(C#N)c(=O)[nH]2)cc1 | 39.8 µM (active) |  |
| Nc1ccc(-c2cc(C(=O)O)c3cc(Cl)ccc3n2)cc1 |  | -28.1% |

| Structure (SMILES) | Potency | activity change, negative = inhibition |
| --- | --- | --- |
| CCCn1c(SCC(=O)N2CCc3ccccc32)nnc1-c1ccncc1 |  | -1.43% |
| CC(=O)Nc1ccc2c3c(ccc([N+](=O)[O-])c13)CC2 |  | -4.52% |
| O=C(Nc1ccc2nc(N3CCCC3)sc2c1)c1ccc(F)cc1 |  | 2.62% |
| CN(CC(=O)Nc1ccc(Cl)cc1)C(=O)c1ccc(COc2ccccc2)cc1 |  | -58.7% |
| CC(C)CC(N=C1NC(C)(C)Cc2ccccc21)C(=O)O (stereo unspecified) |  | 26.9% |
| Cc1cccc(N2CCN(C(=O)c3ccccc3NC(=O)C3CCCCC3C(=O)O)CC2)c1 (stereo unspecified) |  | -15% |
| COc1cc(C2/C(=C(\O)c3ccc4c(c3)CC(C)O4)C(=O)C(=O)N2Cc2ccco2)ccc1O (stereo unspecified) |  | -13.7% |
| CCc1c(C)sc(NC(=O)C2c3ccccc3Oc3ccccc32)c1C(=O)OC(C)C |  | 0% |
| CCOc1ccc(CNC(=O)c2ncoc2-c2cccs2)cc1OC |  | 29.3% |
| CCN1/C(=C\c2ccc3ccccc3[n+]2CC)Sc2cc(C)ccc21 | 35.5 µM (active) |  |
| COC(=O)C1CCN(c2nc3ccccc3nc2C(C#N)C(=O)NC2CCCC2)CC1 (stereo unspecified) |  | -2.98% |
| CN1CCCN(S(=O)(=O)c2ccc3c(c2)CCC3)c2ccccc21 |  | 25.4% |
| NS(=O)(=O)c1ccc(CCNc2ncnc3c2cnn3-c2ccccc2Cl)cc1 |  | 34.2% |
| Cc1ccccc1NC(=O)C(C#N)=C1CCCCC1 |  | -8.66% |
| COc1cc(/C=C/C(N)=O)cc(OC)c1OC |  | 10.5% |
| CCc1ccccc1NC(=O)Nc1c(NC2CCCC2)c2ccccc2oc1=O |  | 3.81% |
| COc1ccc(NC(=O)ON=C2c3ccccc3-c3ccccc32)cc1 |  | 2.46% |
| Oc1c(Cl)cc(Cl)c(Cl)c1Cc1c(O)c(Cl)cc(Cl)c1Cl | 7.08 µM (active) |  |
| CCCCn1c2ccccc2c2nnc(SCc3ccc(F)cc3)nc21 |  | -38.6% |
| CC(Sc1nc2cc(S(=O)(=O)N3CCCCC3)ccc2o1)C(=O)N1CCc2ccccc21 (stereo unspecified) |  | 5.52% |
| Cc1ccccc1-n1cnnc1SCC(=O)NC(C)c1cccc2ccccc12 (stereo unspecified) |  | 8.99% |
| C=CCNc1nc(Nc2ccc(Cl)cc2)nc(OC)n1 | 39.8 µM (active) |  |
| COc1ccc(CN(C(=O)CSc2nnc(-c3ccc(OC)c(OC)c3)o2)c2ccc(F)cc2)cc1 |  | -16% |
| O=C(COc1ccc2c(c1)CCC2)N(Cc1nc2ccccc2c(=O)[nH]1)CC1CCCO1 (stereo unspecified) |  | 11.7% |
| CCN(CC)C(=O)CSc1ncc(-c2ccc(Br)cc2)o1 |  | -26.6% |
